{"source": "PubChem BioAssay (NCATS)", "note": "Results filed as inconclusive are left out. A number with no mark means an inactive call. The call rests on the fitted dose curve; in most records, active means well fitted curve in the direction sought with a large enough effect; inconclusive means small, poorly fitted or top-dose-only effect, or another doubt; inactive means no such curve, though single readings can be large; an effect the other way counts as inactive or inconclusive. Square brackets hold non-standard residues; d marks the D form. Peptide text beside a SMILES is read from it. * marks the point of attachment. ξ: configuration not given here. Hexanoyl = CCCCCC(=O)*; ξL = CC(C)CC(N)C(=O)O", "data": [{"assay": "Cytotoxicity qHTS for assessment of Hepg2 cells membrane integrity screened against the NCATS CANVASS Library (AID 1347387)", "settings": "HepG2 LDH release (CytoTox-ONE) fluorescence, 5 h; series mostly up to 46.1 µM; cytotoxicity (LDH release): at the top concentration", "summary_of_the_method": "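HepG2 cells (2000/well) attached overnight, then exposed 5 hr at 37C to compounds in an 11-point series (0.59 nM - 46 uM final). LDH release from damaged membranes read fluorometrically (CytoTox-ONE; 560/590 nm) after 10 min at room temperature.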", "values": [{"smiles": "C=C1CCC2C(C)(C(=O)O)CCC(CC/C(C)=C/C(=O)NC(CCC(N)=O)C(=O)O)[C@@]2(C)C1", "note": "(some centres undefined)", "cytotoxicity (LDH release)": 0.73}, {"smiles": "C=C1[C@@]2(C)CC3C4(C)CCC(O)C(C)(C)C4CCC3(C)[C@]1(C(=O)OC)C(=O)C(C)(O)C2=O", "note": "(some centres undefined)", "cytotoxicity (LDH release)": -1.06}, {"smiles": "CC(C)=CCC[C@]1(C)[C@H]2CC(=O)[C@@]3(CO3)[C@@H]1C2", "cytotoxicity (LDH release)": 1.03}, {"smiles": "CCCCCC(=O)N[C@@H](CC(C)C)C(=O)N[C@H](C=O)CCC(=O)O", "note": "(Hexanoyl-Leu-Glu-aldehyde)", "cytotoxicity (LDH release)": 0.924}, {"smiles": "COc1ccc([C@@H]2c3cc4c(cc3C(=O)C(C)C2C)OCO4)cc1OC", "note": "(some centres undefined)", "cytotoxicity (LDH release)": 1.41}, {"smiles": "CC1(C)CC[C@]2(CO)CC[C@]3(C)C(=CCC4[C@@]5(C)CC[C@H](O)C(C)(C)C5CC[C@]43C)C2C1", "note": "(some centres undefined)", "cytotoxicity (LDH release)": -0.442}]}, {"assay": "qHTS for Activators of p53 Stress Response Pathway screened against the NCATS CANVASS Library (AID 1347388); further: 0% is about no effect", "settings": "p53RE-bla HCT-116, beta-lactamase reporter, 16 h; series mostly up to 46.1 µM; activation: at the top concentration", "summary_of_the_method": "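p53RE-bla HCT-116 cells (4000/well) were pre-incubated for 5 h, then treated with compound (11 points) for 16 h at 37C. After 2 h with CCF4, the 460/530 nm ratio gave reporter activation; CellTiter-Glo measured viability.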", "values": [{"smiles": "CC(=O)N[C@H](C)c1nc(/C=C/C=C/C(=O)CC2CC(=O)CC[C@]2(C)O)cs1", "note": "(some centres undefined)", "activation": "1.74%"}, {"smiles": "CN1C(=O)C(=O)N2C(=C[C@]3(c4c[nH]c5ccccc45)c4ccccc4N[C@H]23)C1=O", "activation": "-1.54%"}, {"smiles": "CN1CC[C@]23c4ccccc4N[C@H]1[C@]21CCN(C)[C@H]3Nc2ccccc21", "activation": "-3.48%"}, {"smiles": "C/C=C1/C2=CCCN3C(=O)O[C@H]([C@H]1O)[C@H]23", "activation": "12.5%"}, {"smiles": "COC1C(C)OC(OCC23C[C@@H]4[C@H](C)CC[C@H]4C4(C=O)CC2C=C(C(C)C)C34C(=O)O)[C@@H](O)[C@H]1O", "note": "(some centres undefined)", "activation": "-1.48%"}, {"smiles": "CN1CC[C@@]2([C@@]34CCN(C)[C@@H]3Nc3ccccc34)c3ccccc3N[C@@H]12", "activation": "1.32%"}, {"smiles": "COc1ccc(-c2oc3cc(OC)cc(OC)c3c(=O)c2O)cc1", "activation": "0.825%"}, {"smiles": "CC[C@@H](C)[C@H]1NC(=O)C(CC(C)C)NC(=O)[C@@H](CC(C)C)NC(=O)[C@H](Cc2c[nH]c3ccccc23)NC(=O)CNC(=O)[C@@H](CC(N)=O)NC1=O", "note": "(stereo partly drawn) (cyclo(GW[dL][ξL][dI][dN]))", "activation": "6.35%"}, {"smiles": "Cc1cc(O)cc2c1C(=O)c1c(O)cc(O)cc1C2=O", "activation": "-2.08%"}, {"smiles": "C=C(Cl)[C@](Cl)(CBr)CC[C@@H](Br)C(C)(C)Cl", "activation": "0.681%"}, {"smiles": "C=C(C)C(=O)O[C@H]1C[C@@]2(C)OC(=CC2=O)/C(C)=C\\[C@H]2OC(=O)C(=C)[C@H]12", "activation": "-4.22%"}, {"smiles": "C=C[C@]1(C)CC[C@@H]([C@H](C)C(=O)CC=C(C)C)O1", "activation": "3.17%"}, {"smiles": "CC[C@@H]1C[C@@]2(CC)OC(=O)[C@@]3(CC)[C@H](CC)[C@@H]1[C@@H]23", "activation": "-3.05%"}, {"smiles": "[C-]#[N+][C@@]12C(=O)[C@@H]3[C@@H](O[C@@]4(C(=O)N(C)c5cccc1c54)C3(C)C)C(=O)[C@@]2(C)C=C", "activation": "-6.4%"}, {"smiles": "COC(=O)c1cccc2oc(-c3cccc4oc(-c5c(C)cccc5O)nc34)nc12", "activation": "10.2%"}, {"smiles": "C[C@@]12CCC[C@@](C)(C(=O)OP(=O)(O)OC[C@H]3O[C@@H](n4cnc5c(N)ncnc54)[C@H](O)[C@@H]3O)[C@H]1C[C@@H](O)[C@@]13C[C@@H](CC[C@@H]21)[C@](C)(O)C3", "activation": "-2.21%"}, {"smiles": "CCC(C)=C1OC(=O)[C@H](C)[C@H](O)[C@H](Cc2cccnc2)NC(=O)C(NC(=O)c2ncccc2O)C(C)OC1=O", "note": "(some centres undefined)", "activation": "2.11%"}, {"smiles": "C[C@@]12CCC[C@@](C)(C(=O)O)[C@H]1CC[C@@]13C[C@@H](CC[C@H]12)[C@](C)(O)C3", "activation": "1.7%"}, {"smiles": "O=C1OC(CCO)c2cccc(O)c21", "note": "(centres undefined)", "activation": "-1.03%"}, {"smiles": "C=C1C[C@]23C=CC(=O)[C@@](C)(CCCC(C)C(=O)N[C@@H](CO)C(=O)O)[C@@H]2C[C@@H]1CC3", "note": "(some centres undefined)", "activation": "-4.31%"}, {"smiles": "COc1cc2ccc(=O)oc2c(O)c1O[C@@H]1O[C@H](CO)[C@@H](O)[C@H](O)[C@H]1O", "activation": "6.84% [at 27.5 µM]"}, {"smiles": "C/C(=C\\[C@@H](C)CC/C=C/CC/C=C/C(=O)O)[C@@H](O)[C@H](C)C(=O)CCCC1CC(=O)NC(=O)C1", "activation": "3.57%"}, {"smiles": "CO[C@@H](C[C@@H](C)[C@@H](O)/C=C/C=C/CNC(=O)C(C)(C)[C@H](O)\\C(C)=C/C=C\\C=C\\Cc1cnco1)[C@]1(O)[C@@H](C)C(=O)N(C)[C@@]12COC2=O", "activation": "-0.338%"}, {"smiles": "O=C1CC(c2ccc(O)cc2)Oc2cc(O)cc(O)c21", "note": "(centres undefined)", "activation": "2.01%"}, {"smiles": "O=C1CC(c2ccc(O)cc2)Oc2cc(O)ccc21", "note": "(centres undefined)", "activation": "1.3%"}, {"smiles": "CN1CC[C@@]23c4ccccc4N[C@@H]1[C@@]21CCN(C)[C@@H]3Nc2ccccc21", "activation": "2.21%"}, {"smiles": "C[C@@]12CCC[C@@](C)(C(=O)O)[C@H]1C[C@@H](O)[C@@]13C[C@@H](CC[C@@H]21)[C@](C)(O)C3", "activation": "-2.98%"}, {"smiles": "O=Cc1ccc2n1C[C@]1(OC2)O[C@H](CO)[C@@H](O)[C@@H]1O", "activation": "-1.71%"}]}]}
